Among the test systems are NCI-H23 lung; NCI-H226 lung; NCI-H322M lung; NCI-H460 lung; HOP-92 NSCLC; NCI-H522 lung; A549/ATCC NSCLC; 786-0 renal; COLO 205 colon; DU-145 prostate; K-562 leukemia; MALME-3M melanoma; MDA-MB-231 breast; RXF 393 renal; SF-268 CNS; SF-295 CNS; SF-539 CNS; UACC-257 melanoma; M14 melanoma.
Test in all cases: NCI-60 one-dose screen, 48 h (100 = growth as untreated, 0 = no growth, -100 = all killed)
Holding throughout (settings): 10 µM unless noted

Each structure is given as a SMILES string. This is part of a sample that, as a whole, favours compounds with a hit. Of some 83,000 tested, about 20% had one in any assay.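 In brief: 96-well plates, 48 h treatment, single concentration, percent growth endpoint.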 A number with no mark means an inactive call. Activity calls are given as the source filed them. The calls were made as follows: active = growth percent below 10; inactive = the rest.

Consider `O=C(O)/C=C\C(=O)Nc1ccc2c(c1)Cc1cc(F)ccc1-2`, for which the growth in the experiment with NCI-H23 lung is 95.9%; with NCI-H226 lung, 98.3%; in the experiment with NCI-H322M lung it was 99.7%; with NCI-H460 lung it was 110%; with HOP-92 NSCLC, 97.5%; in the experiment on NCI-H522 lung, 90.9%. Further, the growth with A549/ATCC NSCLC is 106%; in the experiment on 786-0 renal, 99.7%; in the experiment with COLO 205 colon it was 105%; in the experiment with DU-145 prostate, 111%; with K-562 leukemia, 104%; in the experiment with MALME-3M melanoma, 98.9%. Besides, the growth is 112% in the experiment with MDA-MB-231 breast; 114% in the experiment with RXF 393 renal; 96% in the experiment on SF-268 CNS; 96.4% in the experiment with SF-295 CNS; 94.9% in the experiment on SF-539 CNS; 115% with UACC-257 melanoma. Besides, in the experiment on M14 melanoma, the growth is 96.4%.
In the case of `c1ccc2[nH]c(-c3ccc(-c4nccc5c4[nH]c4ccccc45)cc3)nc2c1`, the growth was 69.1% in the experiment with NCI-H23 lung; 77.4% with NCI-H226 lung; 58.7% in the experiment with NCI-H322M lung; 42.9% with NCI-H460 lung; 92.4% in the experiment on HOP-92 NSCLC; 27.3% with NCI-H522 lung. Further, the growth was 45.7% in the experiment on A549/ATCC NSCLC; 2.97% (active) in the experiment on 786-0 renal; 44.9% with COLO 205 colon; 67.4% in the experiment with DU-145 prostate; 3.52% (active) with K-562 leukemia; 90.4% in the experiment with MALME-3M melanoma. The growth with MDA-MB-231 breast is 30.2%; in the experiment on RXF 393 renal, 44.6%; in the experiment with SF-268 CNS it was 52.3%; in the experiment on SF-295 CNS, 75.1%; in the experiment with SF-539 CNS, -40.4% (active); in the experiment on UACC-257 melanoma it was 81.8%. In the experiment with M14 melanoma, the growth is 72.8%.
On to `COc1ccc(C(=O)C2OC3=C(C(=O)CC(C)(C)C3)C2c2cccc(Oc3ccccc3)c2)cc1` (configuration not stated), for which the growth is 97% in the experiment on NCI-H23 lung; 86.9% in the experiment on NCI-H226 lung; 95.1% in the experiment with NCI-H322M lung; 96.9% in the experiment with NCI-H460 lung; 76.4% in the experiment on HOP-92 NSCLC; 76.3% in the experiment on NCI-H522 lung. Besides, the growth in the experiment on A549/ATCC NSCLC was 85.7%; in the experiment on 786-0 renal, 93%; with COLO 205 colon, 110%; with DU-145 prostate, 102%; in the experiment with K-562 leukemia, 87.2%; with MALME-3M melanoma it was 112%. In addition, the growth was 87.5% with MDA-MB-231 breast; 101% with RXF 393 renal; 92.5% with SF-268 CNS; 97.1% in the experiment with SF-295 CNS; 94.5% with SF-539 CNS; 91% in the experiment with UACC-257 melanoma. Besides, the growth in the experiment with M14 melanoma was 98.7%.
For `Cc1ccc(-c2nc(C#N)c(S(=O)(=O)n3nc(C)cc3N)o2)cc1`, the growth is 90.7% with NCI-H23 lung; 94.1% in the experiment with NCI-H226 lung; 91% with NCI-H322M lung; 99.7% with NCI-H460 lung; 72.8% with HOP-92 NSCLC; -15.8% (active) in the experiment with NCI-H522 lung. Also, the growth with A549/ATCC NSCLC was 99.4%; in the experiment on 786-0 renal it was 78%; with COLO 205 colon it was -32.3% (active); in the experiment with DU-145 prostate it was 108%; in the experiment with K-562 leukemia, -17.2% (active); in the experiment with MALME-3M melanoma, -63.3% (active). The growth is 88.3% in the experiment with MDA-MB-231 breast; 76.8% in the experiment with RXF 393 renal; 93.5% in the experiment on SF-268 CNS; 109% in the experiment with SF-295 CNS; 96.7% with SF-539 CNS; 95.1% in the experiment on UACC-257 melanoma. In addition, in the experiment on M14 melanoma, the growth was 48.8%.
With `C#CCOc1cccc(Nc2ncnc3c(NC(=O)CCl)cccc23)c1`, the growth was 6.09% (active) in the experiment on NCI-H23 lung; 48.9% in the experiment with NCI-H226 lung; 72.5% in the experiment with NCI-H322M lung; 51.2% in the experiment with NCI-H460 lung; -62.1% (active) in the experiment on HOP-92 NSCLC; -73.5% (active) in the experiment on NCI-H522 lung. Also, the growth was 47.4% in the experiment with A549/ATCC NSCLC; -45.4% (active) with 786-0 renal; -55.5% (active) with COLO 205 colon; 58.9% in the experiment on DU-145 prostate; -21.7% (active) in the experiment with K-562 leukemia; -74.7% (active) with MALME-3M melanoma. The growth was -25.6% (active) in the experiment on MDA-MB-231 breast; 56.2% in the experiment on RXF 393 renal; 3.94% (active) in the experiment with SF-268 CNS; 95.6% in the experiment on SF-295 CNS; -91.3% (active) in the experiment on SF-539 CNS; 56.9% in the experiment on UACC-257 melanoma. In the experiment on M14 melanoma, the growth was 5.19% (active).
For the molecule `O=C1NCCS(=O)(=O)/C1=C\C=C\c1cccc(C(F)(F)F)c1`, the growth in the experiment on NCI-H23 lung was 22.3%; with NCI-H226 lung, 31.6%; in the experiment with NCI-H322M lung it was 63.4%; in the experiment on NCI-H460 lung, 50.1%; with HOP-92 NSCLC it was 100%; with NCI-H522 lung it was 16.9%. Also, the growth in the experiment on A549/ATCC NSCLC was 39.4%; in the experiment on 786-0 renal, 20.1%; in the experiment with COLO 205 colon it was 25.2%; in the experiment on DU-145 prostate, 29.4%; in the experiment with K-562 leukemia, 17.3%; in the experiment on MALME-3M melanoma, 29.9%. For the same molecule, the growth is 49.1% in the experiment with MDA-MB-231 breast; 35.5% with RXF 393 renal; 28.6% with SF-268 CNS; 82.7% with SF-295 CNS; 10.6% in the experiment on SF-539 CNS; 38.6% with UACC-257 melanoma. For the same molecule, the growth in the experiment with M14 melanoma is 7.1% (active).
For the molecule `NCCNc1ccc([N+](=O)[O-])cc1`, the growth is 112% in the experiment on NCI-H23 lung; 99.5% with NCI-H226 lung; 112% in the experiment on NCI-H322M lung; 111% with NCI-H460 lung; 98.9% in the experiment with HOP-92 NSCLC; 94.9% with NCI-H522 lung. Further, the growth in the experiment on A549/ATCC NSCLC is 108%; in the experiment with 786-0 renal, 99.5%; with COLO 205 colon it was 120%; in the experiment on DU-145 prostate, 126%; in the experiment with K-562 leukemia, 92.4%; in the experiment with MALME-3M melanoma, 115%. For the same molecule, the growth was 122% in the experiment with MDA-MB-231 breast; 123% in the experiment with RXF 393 renal; 110% with SF-268 CNS; 128% with SF-295 CNS; 107% with SF-539 CNS; 115% in the experiment on UACC-257 melanoma. Further, in the experiment on M14 melanoma, the growth was 106%.
As to `CCOC(=O)CC1CSC(N/N=C/c2ccc(O)cc2)=N1` (configuration not stated), the growth in the experiment with NCI-H23 lung is 102%; in the experiment on NCI-H226 lung, 105%; with NCI-H322M lung, 98.6%; in the experiment with NCI-H460 lung it was 112%; with HOP-92 NSCLC it was 80.3%; with NCI-H522 lung, 97%. In addition, the growth with A549/ATCC NSCLC is 102%; with 786-0 renal, 89.9%; with COLO 205 colon it was 111%; with DU-145 prostate, 106%; in the experiment on K-562 leukemia, 99.4%; with MALME-3M melanoma, 97%. Moreover, the growth with MDA-MB-231 breast was 113%; in the experiment with RXF 393 renal, 111%; with SF-268 CNS, 96.2%; in the experiment on SF-295 CNS, 99.1%; in the experiment on SF-539 CNS, 95.3%; in the experiment on UACC-257 melanoma it was 108%. In the experiment with M14 melanoma, the growth was 92%.

Source of the values: PubChem BioAssay (NCI).
